High-throughput results: PubChem, several laboratories
ANO1 block – TMEM16A chloride channel inhibitors, primary screen, cell-based, HTS; HEK293 TMEM16A/YFP iodide influx fluorescence, ionomycin; Anoctamin-1 (Mus musculus), Q8BHY3; AID 588511, 2011; hit rate 1.2% among 310,000; normalized B-score (activity score, 25-100; higher = stronger inhibition) at 10 µM;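 active means ratio plate-corrected score three or more library SD toward inhibition, starting fluorescence score within five deviations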;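 further: score derived from kinetic fluorescence span divided by baseline fluorescence per well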
Target sequence (Q8BHY3 whole entry, looked up): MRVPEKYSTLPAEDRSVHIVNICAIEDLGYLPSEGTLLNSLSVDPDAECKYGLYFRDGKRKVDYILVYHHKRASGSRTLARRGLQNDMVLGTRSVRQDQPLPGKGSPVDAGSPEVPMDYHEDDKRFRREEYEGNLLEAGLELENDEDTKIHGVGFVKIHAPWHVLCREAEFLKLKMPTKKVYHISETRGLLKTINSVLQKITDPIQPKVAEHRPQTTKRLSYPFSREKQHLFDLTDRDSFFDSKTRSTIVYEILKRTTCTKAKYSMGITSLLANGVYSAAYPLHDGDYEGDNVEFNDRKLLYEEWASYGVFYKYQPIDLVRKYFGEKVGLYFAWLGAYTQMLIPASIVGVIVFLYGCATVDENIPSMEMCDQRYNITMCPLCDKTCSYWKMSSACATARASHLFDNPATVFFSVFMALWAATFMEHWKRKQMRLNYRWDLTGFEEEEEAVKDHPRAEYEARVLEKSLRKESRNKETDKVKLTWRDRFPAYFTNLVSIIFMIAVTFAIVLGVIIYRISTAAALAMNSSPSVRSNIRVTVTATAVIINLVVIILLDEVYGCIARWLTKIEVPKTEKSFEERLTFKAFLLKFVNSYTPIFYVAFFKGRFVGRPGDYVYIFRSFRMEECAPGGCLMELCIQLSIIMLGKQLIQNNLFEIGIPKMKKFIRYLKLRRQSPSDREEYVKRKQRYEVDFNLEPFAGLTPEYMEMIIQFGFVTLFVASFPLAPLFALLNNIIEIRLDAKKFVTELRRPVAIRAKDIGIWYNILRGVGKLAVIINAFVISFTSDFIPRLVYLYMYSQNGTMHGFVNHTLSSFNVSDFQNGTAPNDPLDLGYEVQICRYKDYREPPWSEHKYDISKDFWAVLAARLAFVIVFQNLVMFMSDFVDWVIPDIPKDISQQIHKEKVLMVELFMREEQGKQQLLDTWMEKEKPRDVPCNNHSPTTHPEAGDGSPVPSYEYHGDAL
CHT PAM – CHT positive allosteric modulators, primary screen, cell-based, membrane potential dye, choline EC20 | hit rate 0.49% among 310,000 | CHT-expressing cells; active compounds read high; LV-AA mutant CHT in HEK293 cells | B-score at 10 µM;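 active means initial fluorescence not abnormally high and integrated response B-score, plate-corrected, over 3 SD above library mean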
Rce1 inhib – yeast Rce1p protease inhibitors, primary screen, biochemical, fluorescence, cell-free homogeneous. CAAX prenyl protease 2 (Saccharomyces cerevisiae (strain ATCC 204508 / S288c)), Q03530. yeast membranes, quenched prenylated peptide cleavage fluorescence. calls only. hit rate 0.27% among 290,000. AID 2563, 2010;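 active means fall in fluorescence gain of 50% or more versus controls, with final raw signal at or below 3038400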;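 further: plate controls were neutral control wells for no effect and wells lacking membranes for full effect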
CHT inh – inhibitors of human choline transporter CHT; B-score at 10 µM; AID 488975, 2010; CHT-expressing cells, membrane potential dye, choline response; active compounds read low; hit rate 0.86% among 310,000; High affinity choline transporter 1 (Homo sapiens), Q9GZV3;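 active means B-score over 3 SD under the library average, and starting fluorescence ratio not unusually high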;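 further: choline stimulus applied at its EC90 after an EC20 pre-addition; B-score computed on integrated fluorescence ratio after choline addition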
Kir21 inh – inhibitors of mouse Kir2.1 inward-rectifier potassium channel | Inward rectifier potassium channel 2 (Mus musculus), P35561 | HEK293-Kir2.1, FluxOR thallium flux fluorescence; active compounds read low | B-score at 10 µM | hit rate 0.85% among 310,000;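 active means fluorescence ratio B-score at or below minus 3 SD of library scores, with starting-brightness B-score within 2 SD, cut at about -4.2 in these data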;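 further: channel flux triggered by added potassium and thallium sulfate stimulus; B-score of peak minus minimum fluorescence over baseline after thallium stimulus; more negative B-score means stronger Kir2.1 block with less thallium influx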
TMEM16A act – TMEM16A chloride channel activators or potentiators, primary screen, cell-based, HTS | Anoctamin-1 (Mus musculus), Q8BHY3 | HEK293 TMEM16A/YFP-H148Q/I152L, iodide quench fluorescence; active compounds read low | B-score at 10 µM | hit rate 0.3% among 340,000 | AID 623877, 2012;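 active means fluorescence-ratio B-score plate-corrected deviation score at least 3 library SD below zero, with starting fluorescence score within 5 deviations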;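 further: channel opened by trigger with iodide after compound preincubation; score built on the fluorescence ratio of max minus min over baseline; more negative score means more quench and so TMEM16A activation or potentiation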
Active calls of the source: *. The list is not random: actives were taken first. Their share in the collection is about 3.2%.

How did CN(Cc1ccccc1)C(=O)COC(=O)c1ccccc1NS(=O)(=O)c1cccc(N)c1 do in these assays?
ANO1 block: inactive; CHT PAM: inactive; Rce1 inhib: inactive; CHT inh: inactive; Kir21 inh: -0.96; TMEM16A act: inactive

Results for CCN1CCN(c2cc(C)c3cc(NC(=S)N4CCCC4)ccc3n2)CC1 ?
ANO1 block: inactive; CHT PAM: inactive; Rce1 inhib: inactive; CHT inh: inactive; Kir21 inh: -0.05; TMEM16A act: inactive

Results for Cn1c(=O)c(N=O)c(N)n(Cc2ccccc2)c1=S ?
ANO1 block: inactive; CHT PAM: inactive; Rce1 inhib: inactive; CHT inh: inactive; Kir21 inh: -1.1; TMEM16A act: inactive

Results for CCn1cc(/C=C(\NC(=O)c2ccccc2Cl)C(=O)N2CCOCC2)c2ccccc21 ?
ANO1 block: inactive; CHT PAM: inactive; Rce1 inhib: active; CHT inh: inactive; Kir21 inh: 1.1; TMEM16A act: inactive

How did N#C/C(=C(/O)COC(=O)c1ccc(C#N)cc1)c1nc2ccccc2s1 do in these assays?
ANO1 block: 25*; CHT PAM: inactive; Rce1 inhib: inactive; CHT inh: inactive; Kir21 inh: 0; TMEM16A act: inactive

What do the screens show for `CCCCn1c(-c2ccccc2)cnc1SCC(=O)NCCc1ccc(OC)c(OC)c1`?
ANO1 block: inactive; CHT PAM: inactive; Rce1 inhib: inactive; CHT inh: inactive; Kir21 inh: -6.3*; TMEM16A act: inactive

What do the screens show for `COc1ccc2ccccc2c1/C=N/NC(=S)NCCN1CCOCC1`?
ANO1 block: inactive; CHT PAM: inactive; Rce1 inhib: inactive; CHT inh: inactive; Kir21 inh: 1.6; TMEM16A act: -29*

Results for CC(=O)CCCCn1cnc2c1c(=O)n(C)c(=O)n2C ?
ANO1 block: inactive; CHT PAM: inactive; Rce1 inhib: inactive; CHT inh: inactive; Kir21 inh: 0.29

What do the screens show for `Nc1nnnn1/N=C/c1cccc(OCc2ccccc2Cl)c1`?
ANO1 block: inactive; CHT PAM: inactive; Rce1 inhib: active; CHT inh: inactive; Kir21 inh: 0.81; TMEM16A act: inactive

How did COc1ccc(CCCc2nnc(SCC(=O)Nc3cc(C)c(C)cc3Br)o2)cc1 do in these assays?
ANO1 block: inactive; CHT PAM: inactive; Rce1 inhib: inactive; CHT inh: inactive; Kir21 inh: -3; TMEM16A act: inactive

What do the screens show for `NS(=O)(=O)c1ccc(CCNC(=O)/C=C/c2ccccc2[N+](=O)[O-])cc1`?
ANO1 block: inactive; CHT PAM: inactive; Rce1 inhib: inactive; CHT inh: inactive; Kir21 inh: -0.35; TMEM16A act: inactive

What do the screens show for `Cc1ccc(Nc2cc(C)nc3ccc(C)cc23)cc1`?
ANO1 block: inactive; CHT PAM: inactive; Rce1 inhib: inactive; CHT inh: inactive; Kir21 inh: -6.7*; TMEM16A act: inactive

Results for Nc1nc(N2CCN(C/C=C/c3ccccc3)CC2)nc2ccccc12 ?
ANO1 block: inactive; CHT PAM: inactive; CHT inh: -6.8*; Kir21 inh: 0.09; TMEM16A act: inactive

How did COc1ccc(OC)c(Nc2nc(C)nc3c2oc2ccccc23)c1 do in these assays?
ANO1 block: inactive; CHT PAM: inactive; Rce1 inhib: inactive; CHT inh: inactive; Kir21 inh: 0.1; TMEM16A act: inactive

How did Cc1ccc2c(c1)COc1c3ccc(C(=O)NCC4CC4)cc3nn1-2 do in these assays?
ANO1 block: inactive; CHT PAM: inactive; Rce1 inhib: inactive; CHT inh: inactive; Kir21 inh: 0.69; TMEM16A act: inactive

Results for Cc1ccccc1-c1cc(C(=O)O)nn1CC1CC(c2cccc([N+](=O)[O-])c2)=NO1 (stereo not drawn) ?
ANO1 block: inactive; CHT PAM: inactive; CHT inh: inactive; TMEM16A act: inactive

Results for O=C(c1ccccc1)C(c1ccccc1)c1ccccc1 ?
ANO1 block: inactive; CHT PAM: inactive; Rce1 inhib: inactive; CHT inh: inactive; Kir21 inh: -0.81; TMEM16A act: inactive

Results for CC1(C)Cc2c(c(=S)nc(-c3ccccc3)n2CCOCCO)CO1 ?
ANO1 block: inactive; CHT PAM: inactive; Rce1 inhib: inactive; CHT inh: inactive; Kir21 inh: 2; TMEM16A act: inactive

Results for Cc1nn(C)c(C)c1NC(=O)COc1ccc(Cl)cc1Br ?
TMEM16A act: inactive

What do the screens show for `N#C/C(=C\c1cccs1)C(=O)c1ccccc1Cl`?
ANO1 block: inactive; CHT PAM: inactive; Rce1 inhib: inactive; CHT inh: inactive; Kir21 inh: -7*; TMEM16A act: inactive

How did CCOC(=O)c1ccc(NC(=O)N2CCN(Cc3ccccc3)CC2)cc1 do in these assays?
ANO1 block: inactive; CHT PAM: inactive; Rce1 inhib: active; CHT inh: inactive; Kir21 inh: -0.25; TMEM16A act: inactive

Results for NC(=O)[C@@H]1CC2(CC(c3cccc(NC(=O)CC(c4ccccc4)c4ccccc4)c3)=NO2)CN1C(=O)c1ccc(Cl)cc1 (stereo partly drawn) ?
ANO1 block: inactive; CHT PAM: inactive; Rce1 inhib: active; CHT inh: inactive; Kir21 inh: 0.5; TMEM16A act: inactive

Results for CC(C)CCC(CCNCc1ccccn1)c1ccc2c(c1)OCO2 (stereo not drawn) ?
ANO1 block: inactive; CHT PAM: inactive; Rce1 inhib: inactive; CHT inh: inactive; Kir21 inh: -7.2*; TMEM16A act: inactive

How did CCn1c(=O)c(=O)[nH]c2c(=O)oc3ccc(S(=O)(=O)Nc4ccccc4)cc3c21 do in these assays?
ANO1 block: inactive; CHT PAM: inactive; Rce1 inhib: inactive; CHT inh: inactive; Kir21 inh: -0.05; TMEM16A act: inactive

What do the screens show for `CCS(=O)(=O)c1ncc(Cl)c(C(=O)Nc2ccc(S(=O)(=O)N3CCCC(C)C3)cc2)n1` (stereo not drawn)?
ANO1 block: inactive; CHT PAM: inactive; Rce1 inhib: inactive; CHT inh: inactive; Kir21 inh: 1.8; TMEM16A act: inactive

How did COc1cccc(/C=C2\C(=O)N(c3cccc(C)c3)C(=O)c3ccccc32)c1 do in these assays?
ANO1 block: inactive; CHT PAM: inactive; Rce1 inhib: inactive; CHT inh: inactive; Kir21 inh: -9.2*; TMEM16A act: inactive
